# Measured values taken from PubChem BioAssay.
# Several values for one entry are separate records, joined by “and”; a condition that tells them apart may be missing. Equal values may be shown once. Records with an inconclusive call do not appear. Activity calls are given as the source filed them.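 Rule for the calls, unless noted: active = normalized viability below 100% at a tested concentration; inactive = the rest.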
# Key:
# [1] = viability loss in pontine glioma line – cell-based, SU-DIPG-XVII, MIPE5.0, CellTiter-Glo, qHTS, dose response (AID 1347060; cut-off not given, nearly all actives have AC50 up to about 26 µM;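 for AC50: cells exposed to compound for 48 hours before viability readout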); details: CellTiter-Glo ATP luminescence
# [2] = viability loss in pontine glioma line – cell-based, JHH-DIPG-1, MIPE4.0, CellTiter-Glo, qHTS, dose response (AID 1347062; cut-off not given, nearly all actives have AC50 up to about 27 µM;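 for AC50: cells exposed to compound for two days before readout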); details: JHH-DIPG-1 viability, CellTiter-Glo ATP luminescence
# [3] = viability loss in pontine glioma line – cell-based, SU-DIPG-XIII, MIPE5.0, CellTiter-Glo, qHTS, dose response (AID 1347064; cut-off not given, nearly all actives have AC50 up to about 23 µM;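 for AC50: cells exposed to compound for 48 hours before the viability read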); details: CellTiter-Glo ATP luminescence
# [4] = viability loss in pontine glioma line – cell-based, SU-DIPG-XXV, MIPE5.0, CellTiter-Glo, qHTS, dose response (AID 1347065; cut-off not given, nearly all actives have AC50 up to about 26 µM;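 note: cells exposed to compound for 48 hours before ATP readout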); details: CellTiter-Glo ATP luminescence
# [5] = growth inhibition of DIPG cells – cell-based, MIPE4.0 library, CellTiter-Glo luminescence, qHTS (AID 1347066; cut-off not given, nearly all actives have AC50 up to about 30 µM;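 note: cells exposed to compound for 48 hours before readout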); details: SU-DIPG-VI viability, CellTiter-Glo ATP luminescence
# [6] = JHH-DIPG-1 glioma cell viability, MIPE5.0 library, CellTiter-Glo luminescence, qHTS (AID 1347067; cut-off not given, nearly all actives have AC50 up to about 26 µM;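 note: cells exposed to compound for 48 hours before readout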); details: JHH-DIPG-1 glioma viability, CellTiter-Glo ATP luminescence
# [7] = growth inhibition of DIPG cells – cell-based, MIPE5.0 library, qHTS (AID 1347068; cut-off not given, nearly all actives have IC50 up to about 30 µM;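 for IC50: cells exposed to compound for 48 hours before viability readout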); details: SU-DIPG-XXV viability
# [8] = compounds altering HSF1 focus formation in cells – imaging, Selleck Cancer Library (AID 1347162; in the data active = plate-normalised HSF1 focus index below about 0.46); details: human cells, HSF1 nuclear foci imaging, at 10 µM; SSMD: measured here: HSF1 foci SSMD mean; cell count: measured here: cell number; plate-normalised HSF1 focus index: stronger effect = lower value
# [9] = drug combination growth inhibition, ovarian cancer – cell-based, oncology-focused library, rucaparib conditional, profiling panel (AID 1508598); details: patient-derived ovarian cancer cells, CellTiter-Glo viability, 144 h, stronger effect = lower value
# [10] = viability loss with induced miR-34 in A549 – imaging, A549 dox-inducible miR-34, nuclei and caspase counts, primary screen (AID 1347080;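 active = compounds whose cell count with miR-34 switched on is under 0.7 times the count with it off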); details: A549 miR-34 inducible, Hoechst nuclei count, 48 h
# [11] = MELAS cybrid and Rieske KO viability enhancers – cell-based, MELAS cybrids, Rieske KO mouse fibroblasts, CellTiter-Glo, primary screen (AID 1508586;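 active = mean z-score across replicates of 1.96 or higher in either the MELAS or the Rieske mutant cell line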;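 note: z relative to plate mean and SD of compound and empty wells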); details: low glucose
# [12] = P. berghei load reduction in hepatocytes – cell-based, HepG2, luciferase luminescence, HepG2 viability, primary screen (AID 624349; in the data active = parasite load remaining mostly below about 12%, no sharp cut-off; inactive = mostly above about 10%;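 note: 100% = mean of DMSO negative control wells on the same plate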); details: P. berghei liver stage in HepG2, luciferase luminescence, concentration not given here; parasite load remaining: stronger effect = lower value; viability: measured here: HepG2 viability without parasites
# [13] = stronger effect = lower value, cell number ratio, induced over uninduced
# [14] = measured here: relative caspase fold change +Dox/-Dox
# [15] = measured here: total cells with miR-34 induction, stronger effect = lower value
# [16] = measured here: total cells without miR-34 induction
# [17] = MELAS cybrid survival, CellTiter-Glo 48 h, stronger effect = higher value
# [18] = Rieske KO mouse fibroblast survival, CellTiter-Glo 72 h
structure (smiles),measurement,setting,value
CN1CC(=O)NC1=NC(=O)Nc1cccc(Cl)c1,outcome,[1],inactive
same,outcome,[2],inactive
same,outcome,[3],inactive
same,outcome,[4],inactive
same,AC50,[5],23.5 µM (active)
same,outcome,[6],inactive
same,outcome,[7],inactive
CC[C@@H]1C(=O)N(C)c2cnc(Nc3ccc(C(=O)NC4CCN(C)CC4)cc3OC)nc2N1C1CCCC1,AC50,[1],0.0661 µM (active)
same,AC50,[2],8.33 µM (active)
same,AC50,[3],1.48 µM (active)
same,AC50,[4],0.0372 µM (active)
same,AC50,[5],20.9 µM (active)
same,SSMD,[8],4.3
same,cell count,[8],7240
same,plate-normalised HSF1 focus index,[8],1.16 (inactive)
same,viability,"[9]; at 0.000305 µM, OCI-C5x cells, with rucaparib 10 µM, 100% = cells with rucaparib alone",116% (inactive)
same,viability,"[9]; at 0.000305 µM, OCI-C5x cells, without rucaparib",133% (inactive)
same,viability,"[9]; at 0.000305 µM, OCI-P5x cells, with rucaparib 20 µM, 100% = cells with rucaparib alone",89.2% (active)
same,viability,"[9]; at 0.000305 µM, OCI-P5x cells, without rucaparib",77.1% (active)
same,viability,"[9]; at 0.00122 µM, OCI-C5x cells, with rucaparib 10 µM, 100% = cells with rucaparib alone",126% (inactive)
same,viability,"[9]; at 0.00122 µM, OCI-C5x cells, without rucaparib",124% (inactive)
same,viability,"[9]; at 0.00122 µM, OCI-P5x cells, with rucaparib 20 µM, 100% = cells with rucaparib alone",89.5% (active)
same,viability,"[9]; at 0.00122 µM, OCI-P5x cells, without rucaparib",50.9% (active)
same,viability,"[9]; at 0.00488 µM, OCI-C5x cells, with rucaparib 10 µM, 100% = cells with rucaparib alone",51.4% (active)
same,viability,"[9]; at 0.00488 µM, OCI-C5x cells, without rucaparib",47.2% (active)
same,viability,"[9]; at 0.00488 µM, OCI-P5x cells, with rucaparib 20 µM, 100% = cells with rucaparib alone",74.9% (active)
same,viability,"[9]; at 0.00488 µM, OCI-P5x cells, without rucaparib",17% (active)
same,viability,"[9]; at 0.0195 µM, OCI-C5x cells, with rucaparib 10 µM, 100% = cells with rucaparib alone",40.7% (active)
same,viability,"[9]; at 0.0195 µM, OCI-C5x cells, without rucaparib",37.1% (active)
same,viability,"[9]; at 0.0195 µM, OCI-P5x cells, with rucaparib 20 µM, 100% = cells with rucaparib alone",71.7% (active)
same,viability,"[9]; at 0.0195 µM, OCI-P5x cells, without rucaparib",18.2% (active)
same,viability,"[9]; at 0.0781 µM, OCI-C5x cells, with rucaparib 10 µM, 100% = cells with rucaparib alone",38.3% (active)
same,viability,"[9]; at 0.0781 µM, OCI-C5x cells, without rucaparib",30.4% (active)
same,viability,"[9]; at 0.0781 µM, OCI-P5x cells, with rucaparib 20 µM, 100% = cells with rucaparib alone",66.7% (active)
same,viability,"[9]; at 0.0781 µM, OCI-P5x cells, without rucaparib",16.5% (active)
same,viability,"[9]; at 0.313 µM, OCI-C5x cells, with rucaparib 10 µM, 100% = cells with rucaparib alone",32.5% (active)
same,viability,"[9]; at 0.313 µM, OCI-C5x cells, without rucaparib",30.3% (active)
same,viability,"[9]; at 0.313 µM, OCI-P5x cells, with rucaparib 20 µM, 100% = cells with rucaparib alone",48.5% (active)
same,viability,"[9]; at 0.313 µM, OCI-P5x cells, without rucaparib",15.8% (active)
same,viability,"[9]; at 1.25 µM, OCI-C5x cells, with rucaparib 10 µM, 100% = cells with rucaparib alone",15.9% (active)
same,viability,"[9]; at 1.25 µM, OCI-C5x cells, without rucaparib",18.2% (active)
same,viability,"[9]; at 1.25 µM, OCI-P5x cells, with rucaparib 20 µM, 100% = cells with rucaparib alone",43% (active)
same,viability,"[9]; at 1.25 µM, OCI-P5x cells, without rucaparib",15.1% (active)
same,viability,"[9]; at 5 µM, OCI-C5x cells, with rucaparib 10 µM, 100% = cells with rucaparib alone",18% (active)
same,viability,"[9]; at 5 µM, OCI-C5x cells, without rucaparib",21.9% (active)
same,viability,"[9]; at 5 µM, OCI-P5x cells, with rucaparib 20 µM, 100% = cells with rucaparib alone",34.3% (active)
same,viability,"[9]; at 5 µM, OCI-P5x cells, without rucaparib",15.2% (active)
CN(C(=O)c1ccc(F)cc1C(F)(F)F)C1CCN(c2nnc(-c3ccnn3C)c3ccccc23)CC1,outcome,[1],inactive
same,outcome,[2],inactive
same,outcome,[3],inactive
same,outcome,[4],inactive
same,outcome,[5],inactive
same,outcome,[6],inactive
same,outcome,[7],inactive
CN(C(Cc1ccc(OS(=O)(=O)c2cccc3cnccc23)cc1)C(=O)N1CCN(c2ccccc2)CC1)S(=O)(=O)c1cccc2cnccc12 (stereo not given),outcome,[1],inactive
same,outcome,[2],inactive
same,outcome,[3],inactive
same,outcome,[5],inactive
same,outcome,[6],inactive
same,outcome,[7],inactive
same,fold change,[10]; [13],0.886 (inactive) and 0.945 (inactive)
same,fold change,[10]; [14],1.12 and 0.338
same,cell count,[10]; [15],4410 and 6540
same,cell count,[10]; [16],4980 and 6920
same,z-score,[11]; [17],-0.441 (inactive)
same,z-score,[11]; [18],-1.42
COc1ccc(C2=N[C@H](c3ccc(Cl)cc3)[C@H](c3ccc(Cl)cc3)N2C(=O)N2CCNC(=O)C2)c(OC(C)C)c1,AC50,[1],14.8 µM (active)
same,AC50,[2],23.5 µM (active)
same,AC50,[3],16.6 µM (active)
same,AC50,[4],10.5 µM (active)
same,outcome,[5],inactive
same,outcome,[7],inactive
COCCOc1ccc2c(c1)ncn2-c1ccc2cccc(N3CCC(N)CC3)c2n1,AC50,[1],11.8 µM (active)
same,AC50,[2],9.35 µM (active)
same,AC50,[3],9.34 µM (active)
same,AC50,[4],11.8 µM (active)
same,IC50,[7],18.6 µM (active)
same,fold change,[10]; [13],1.1 (inactive)
same,fold change,[10]; [14],0.953
same,cell count,[10]; [15],1460
same,cell count,[10]; [16],1320
same,z-score,[11]; [17],0.564 (inactive)
same,z-score,[11]; [18],-2.41
Cn1cc(/C=C/C(=O)c2cccc(F)c2)cc1/C=C/C(=O)NO,AC50,[1],3.72 µM (active)
same,outcome,[2],inactive
same,AC50,[3],2.35 µM (active)
same,AC50,[4],5.25 µM (active)
same,outcome,[5],inactive
same,AC50,[6],13.2 µM (active)
COc1cc(N2CCC(N3CCN(C)CC3)CC2)ccc1Nc1ncc(Cl)c(Nc2ccccc2S(=O)(=O)C(C)C)n1,AC50,[1],0.372 µM (active)
same,AC50,[2],18.7 µM (active)
same,AC50,[3],0.661 µM (active)
same,AC50,[4],0.59 µM (active)
same,AC50,[6],1.05 µM (active)
same,IC50,[7],2.35 µM (active)
same,SSMD,[8],1.02
same,cell count,[8],6520
same,plate-normalised HSF1 focus index,[8],1.07 (inactive)
O=C(Nc1ccccc1)Nc1ccc(-c2ccc(C(=O)[C@@H]3CCC[C@H]3C(=O)O)cc2)cc1,outcome,[1],inactive
same,outcome,[2],inactive
same,outcome,[4],inactive
same,outcome,[5],inactive
same,outcome,[6],inactive
same,outcome,[7],inactive
CCCNS(=O)(=O)Nc1ncnc(OCCOc2ncc(Br)cn2)c1-c1ccc(Br)cc1,outcome,[1],inactive
same,outcome,[2],inactive
same,outcome,[3],inactive
same,outcome,[5],inactive
same,outcome,[6],inactive
same,outcome,[7],inactive
same,fold change,[10]; [13],0.925 (inactive)
same,fold change,[10]; [14],0.512
same,cell count,[10]; [15],8090
same,cell count,[10]; [16],8750
same,z-score,[11]; [17],-0.373 (inactive)
same,z-score,[11]; [18],-0.0447
O=C1NC(=O)/C(=C/c2cccc(C(F)(F)F)c2)S1,parasite load remaining,[12],38.3% (inactive)
same,viability,[12],85%
same,outcome,[1],inactive
same,outcome,[2],inactive
same,outcome,[4],inactive
same,outcome,[5],inactive
same,outcome,[6],inactive
same,outcome,[7],inactive
Cc1cc(-c2ncc(CC(=O)Nc3ccc(-c4cnccn4)cn3)cc2C)ccn1,outcome,[1],inactive
same,outcome,[2],inactive
same,outcome,[3],inactive
same,outcome,[5],inactive
same,outcome,[7],inactive
same,fold change,[10]; [13],0.911 (inactive)
same,fold change,[10]; [14],0.406
same,cell count,[10]; [15],6130
same,cell count,[10]; [16],6730
same,z-score,[11]; [17],-0.348 (inactive)
same,z-score,[11]; [18],0.85
